Bioassay records: PubChem BioAssay, National Center for Advancing Translational Sciences (NCATS)
Sampled rows, rich in hits. Any-hit rate of the full collection: about 14%.
Pf growth 96h: P. falciparum growth inhibition at 96 hour, primary screen for plastid delayed-death inhibitors; P. falciparum luciferase reporter growth, 96 h; actives 6.9% (n = 320,000); Potency, µM (top dose mostly 28.7 µM), actives largely listed as inhibitors
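Compounds incubated with erythrocytes infected by luciferase-expressing P. falciparum (2% hematocrit, 0.05% parasitemia final) for 96 hours, 37 C in 5% CO2. Growth inhibition scored as decreased luciferase luminescence.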
HCMV inh: blocks human cytomegalovirus replication; HFF cells, HCMV-luciferase reporter, 72 h; stronger effect = lower value; activity change, negative = inhibition, % at 57.5 µM; actives 4.5% (n = 410,000); in the data active = activity change below about -60%; inconclusive = no clear call, values can overlap the other calls; inactive = above about -39%
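Two-dose cell screen: HFF monolayers treated with compounds and infected with luciferase-expressing HCMV at 1 PFU/cell, 72 h at 37C, then lysed for luciferase measurement.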
Marburg entry inh: inhibitors of Marburg virus binding or cell entry | AID 540276 | Potency, µM (top dose mostly 37.8 µM), usual class: inhibitors | Marburg virus pseudotyped entry inhibition, cell reporter | actives 1.8% (n = 300,000); calls by dose curve; tested in HEK293 cells
Lassa entry inh: Lassa virus entry inhibition. Lassa virus pseudotype entry inhibition, cell reporter. Potency, µM (highest dose often 37.9 µM), actives largely listed as inhibitors. AID 540256. actives 1.2% (n = 300,000); calls by dose curve; tested in HEK293 cells; note: nearly all actives have a fitted effect of over 50% in size
Pf growth 48h: P. falciparum growth inhibition at 48 hours (one generation); actives 5.9% (n = 310,000); AID 504832; Potency, µM (titrated, usually from 28.7 µM), usual class: inhibitors; P. falciparum luciferase growth in erythrocytes, 48 h
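A one-generation exposure of luciferase-tagged malaria parasites in RPMI 1640/Albumax erythrocyte culture, 37 C and 5% CO2. Inhibition is inferred from decreased luminescence after adding detection reagent.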
HCV inh: HCV inhibition; Huh7.5.1 HCVcc-Cre infection, luciferase reporter, 44 h; Potency, µM (top dose mostly 41.8 µM), hits mostly inhibitors; actives 3.4% (n = 340,000); AID 651820
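Luciferase read-out (15 sec integration) after a 15 min room-temperature substrate step quantifies HCVcc-Cre infection. Cells, 1,000 per well, had compound added 4 h post-plating, then virus at ~0.5 moi, and were cultured 44 h.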
A number is an active result; – = inactive; ? = inconclusive; · = no result given; [ ] = remark or other dose. Unless noted, calls come from the whole dose curve; as a rule, active = well fitted inhibition curve with a large enough effect; inconclusive = small, poorly fitted or top-dose-only effect, or another doubt; inactive = no such curve, though single readings can be large or run the other way.

SMILES	Pf growth 96h	HCMV inh	Marburg entry inh	Lassa entry inh	Pf growth 48h	HCV inh
COc1ccc(NC(=O)c2ccc(S(=O)(=O)N3CCCCC3)cc2)c(OC)c1	–	–	–	–	–	–
CC(=O)OC[C@@H]1CN(Cc2ccccc2)C[C@H](n2cnc3c(NCc4ccc(F)cc4)ncnc32)O1	·	–	·	·	·	·
COc1ccc(CCNC(=O)Cn2c(=O)nc(-c3ccccc3)c3cc(Cl)ccc32)cc1OC	·	?	·	–	·	·
COC(=O)c1cc(CSc2nc3ccc(C)cc3[nH]2)oc1C	·	?	?	–	–	?
COc1cc(NC(=O)Nc2c[nH]c(=O)[nH]c2=O)cc(OC)c1OC	·	–	·	–	·	·
CCCn1c(=O)c2sccc2n2c(CCCC(=O)Nc3ccc(Oc4ccccc4)cc3)nnc12	·	-61	·	–	·	·
O=C(C[C@@H]1C/C=C\C[C@@H](NC(=O)OCC2c3ccccc3-c3ccccc32)C(=O)OC[C@@H](Cc2ccccc2)NC1=O)NCCO	·	–	·	·	·	2µM
CCN(c1ccc(OC)cc1)S(=O)(=O)c1ccc(-c2cc(C)no2)s1	–	-75.7	·	·	–	–
Cc1cccc(C(=O)NC2CCN(S(=O)(=O)c3cccc(F)c3)CC2)c1	·	-60	·	·	·	–
Cc1nn2c(NCCN(C)C)c3c(nc2c1-c1ccccc1)CCCC3	2.08µM	?	10µM	–	?	7.08µM
COc1ccc(-c2nc(Cn3c(SCc4ccccc4F)nc4ccncc43)c(C)o2)cc1	4.65µM	–	·	·	·	?
CCOC(=O)Cc1ccc(NC(=O)c2ccc([N+](=O)[O-])cc2)cc1	–	–	–	–	–	–
CCOc1ccccc1N(C(=O)CNC(=O)c1ccco1)C(C(=O)NC1CCCC1)c1ccncc1 (stereo not drawn)	?	-61.1	–	–	?	–
CCCC[C@]12Cc3cc(C#N)ccc3[C@H](O1)c1c(c3ccccc3oc1=O)O2	·	·	–	·	·	·
COCCNC(=O)CN(Cc1ccccc1)S(=O)(=O)c1ccc2nc(C)sc2c1	–	-60.7	·	·	–	–
COc1ccccc1OCC(=O)Nc1ccncc1	0.52µM	–	·	·	–	–
O=C(O)/C(=C/c1ccco1)NC(=O)c1ccc(Br)o1	13µM	–	?	–	?	–
Cc1cc(F)ccc1S(=O)(=O)Nc1ccccc1C(=O)Nc1ccccc1-c1nc2ccccc2[nH]1	1.9µM	·	?	11µM	9.3µM	7.9µM
O=C(CS(=O)(=O)c1ccccc1)N1CCCCC1	2.6µM	–	–	?	–	–
COc1cc(/C=C/C(=O)c2ccc3c(c2)OCCO3)cc(OC)c1OC	–	-99	·	·	?	?
Cc1ccc(C)c(N2CCN(CCCc3ccccc3)CC2)c1	?	–	·	·	–	?
Cc1ccccc1NC(=O)Cn1cc(S(=O)(=O)N2CCCC2)c(S(=O)(=O)N2CCCC2)c1	·	–	·	–	·	·
CCOC(=O)C(C(=O)OCC)C(c1ccccc1)N1CCN(c2ccccc2)CC1 (stereo not drawn)	·	–	–	–	·	–
Cc1nc2ccc(S(=O)(=O)CCC(=O)Nc3ccc(C)c(C)c3)cc2s1	·	–	·	–	·	·
O=C(Nc1ccc(S(=O)(=O)N2CCOCC2)cc1)c1cc(-c2ccccc2O)n[nH]1	?	?	·	·	10µM	–
SMILES	Pf growth 96h	HCMV inh	Marburg entry inh	Lassa entry inh	Pf growth 48h	HCV inh
Cc1nc(Nc2ncc(C(=O)Nc3c(C)cccc3Cl)s2)cc(N2CCN(CCO)CC2)n1	7.6µM	·	·	·	9.5µM	·
CCn1ccnc1CN1CCN(CCC(C)C)C(CCO)C1 (stereo not drawn)	12µM	–	–	?	–	–
O=[N+]([O-])c1ccc(N2CCN(S(=O)(=O)c3ccccc3)CC2)cc1NCc1cccnc1	–	–	?	?	9.28µM	–
OC(COc1ccc(Cl)cc1)CN1C2=NCCCN2c2ccccc21 (stereo not drawn)	?	–	?	–	5.2µM	13µM
CCc1nc2ccc(C(=O)NCCC(C)C)cn2c1N(C)Cc1ccc(OC)cc1	·	–	·	·	·	·
CC(=O)c1cccc(NC(=O)c2sc(-n3nc(C)c(CCC(C)C)c3C)nc2C)c1	·	–	–	–	·	·
COc1ccccc1NC(=O)Cn1nc(-c2ccc(Cl)cc2)c2ccccc2c1=O	?	?	–	–	·	10µM
C[C@@H]1c2ccccc2N2C[C@H](Cc3ccc(C(=O)c4ccccc4)cc3)C[C@@H]12	·	–	·	·	·	·
O=C(CSc1nnc2c3ccccc3c3ccccc3c2n1)Nc1ccccc1F	–	-87.8	–	–	–	–
COc1cc(-n2nnnc2SCC(=O)N2CCN(c3ccc(F)cc3)CC2)c(OC)cc1Cl	·	–	?	?	14.7µM	11.2µM
COc1ccc(NC(=O)N2CCCC(c3nc(-c4ccc(C(C)C)cc4)no3)C2)cc1 (stereo not drawn)	8.28µM	?	–	–	–	10µM
CC1=C(C(N)=O)C(c2ccccn2)n2nc(SCc3ccccc3Cl)nc2N1 (stereo not drawn)	–	–	?	?	–	–
CCOc1cc(C(=O)Nc2ccc(-c3nc4ccccc4s3)cc2Cl)cc(OCC)c1OCC	·	–	·	–	·	·
COc1cc(OC)c2c(C)cc(=O)oc2c1C(CCN1CCOCC1)c1ccc(N(C)C)cc1 (stereo not drawn)	?	–	·	·	10µM	?
COc1cnc(-c2ccccn2)[nH]c1=O	5.9µM	–	?	–	–	–
CCNc1nc(NCC)n2c(SCC(=O)Nc3ccc(NC(C)=O)cc3)nnc2n1	?	–	–	–	?	?
Cn1cc(CN2CCCC(C(=O)Nc3ccc(-c4cccc(F)c4)cc3)C2)cn1 (stereo not drawn)	–	-72	·	·	?	?
COc1ccc(CNc2nc(C)c([N+](=O)[O-])c(C)c2C#N)cc1	?	?	–	–	–	–
Cc1nn(C)c(C)c1S(=O)(=O)N1CCC(C(=O)NC2CCCCC2)CC1	9.28µM	–	–	–	–	–
COc1ccc(-n2nc([N+](=O)[O-])c(=NCc3cccnc3)n2O)cc1	?	–	?	?	–	–
Nc1c(-c2ccccc2)cnn1-c1cccc(C(F)(F)F)c1	–	-106.0	–	–	–	–
Cc1ccc(OCc2ccc(Br)cc2)c([N+](=O)[O-])n1	–	–	·	·	–	·
COc1ccccc1OCCC(=O)O	–	-91	–	–	?	–
C/C=C/c1ccc(OCC(=O)Nc2ccncc2)c(OC)c1	–	-83	·	·	–	?
Cc1ccc(NC(=O)COC(=O)c2ccc(OC(F)F)cc2)cc1S(=O)(=O)N1CCCCC1	·	–	·	·	·	–
Cc1ccc(N(CC(=O)Nc2ccc(C)c(F)c2)S(=O)(=O)c2c(C)n[nH]c2C)cc1	·	–	–	–	·	·
